Compounds with a hit are over-represented: about 2.1% of the library has one in this group of screens.
LANA-H2A inh: blockers of LANA interaction with H2A/H2B – biochemical, FP readout, HTS, primary screen; Protein LANA1 (Human herpesvirus 8 type P (isolate GK18)), Q9QR71; cell-free LANA-H2A/H2B peptide, fluorescence polarization; inhibition, % (test concentration not listed); 320,000 compounds, 0.6% hits; in the data active means inhibition mostly above about 10%, no sharp cut-off; inactive means mostly below about 6.7%
Mot1-301 SUMO: yeast Mot1-301 growth rescue at high temperature, primary screen, SUMOylation pathway inhibitor project, S. cerevisiae, ATP luminescence, 38.5C; S. cerevisiae Mot1-301 growth rescue; percent above DMSO median, 100 means doubled; growth rescue, % at 18.8 µM; 320,000 compounds, 1% hits; AID 2716, 2010;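 active means every valid replicate shows activation above 250% relative to neutral control wells; inactive means the rest, any valid replicate at or below 250%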
IDE cell inh: human IDE inhibitors in live cells, primary screen, fluorescence polarization, HEK cells, FAbetaB substrate; Insulin-degrading enzyme (Homo sapiens), P14735; FAbetaB cleavage; inhibition, % at 5.59 µM; 320,000 compounds, 0.41% hits; AID 434962, 2010;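 active means percent inhibition above the average of all tested compounds plus 3 SD, set per screening campaign, cut at about 16% in these data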;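 further: IDE supplied by intact live HEK cells; FP after avidin binding of uncleaved biotin substrate so inhibition keeps polarization high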
HDAC3 inh: HDAC3 deacetylase inhibitors, primary screen, biochemical, fluorescence, cell-free homogeneous; recombinant HDAC3, fluorogenic peptide/trypsin coupled; inhibition, % at 8.3 µM; 320,000 compounds, 0.15% hits; AID 2718, 2010; in the data active means inhibition above about 26%, passing the limit was not always enough; inconclusive means no clear call, values can overlap the other calls
IDE cell activ: human IDE activators in live cells, primary screen, fluorescence polarization, HEK cells, FAbeta-B substrate; 340,000 compounds, 0.073% hits; FAbeta-B cleavage; 0% vehicle, 100% cell-free pure enzyme wells; activation, % at 5.96 µM; AID 493087, 2011;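 active means activation above the mean of all tested compounds plus 3 SD, set per screening campaign, cut at about 17% in these data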
Mot1 SUMO dose: growth restoration of Mot1-301 yeast on galactose, dose response, SUMO pathway inhibitor project, whole organism, S. cerevisiae, ATP luminescence, cherry-picked samples; shares compounds with Mot1-301 SUMO; S. cerevisiae Mot1-301 galactose growth, 24 h; -100 = growth of slx-deleted rescue strain; growth activity, percent, % at 42 µM; 2,300 tested, under 10 active;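 active means Signal drops as the depositor expects, and the fitted half-maximal dose is no more than ten times the top valid tested dose; inconclusive means Poor fit, or a flat curve whose signal drops by 30% to 70%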;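 further: more negative values mean stronger growth rescue toward the control strain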
Hits are given with their value; ! = repeats disagree.

For CCOc1ccc(NC(=O)CN(C)C(=O)CCCc2c[nH]c3ccccc23)cc1OCC the results were LANA-H2A inh inactive, Mot1-301 SUMO inactive, IDE cell inh inactive, HDAC3 inh inactive and IDE cell activ inactive.
`NS(=O)(=O)c1ccc(NS(=O)(=O)c2ccc(C3CNC(=O)C3)cc2)cc1` (stereo not given) gave LANA-H2A inh inactive, Mot1-301 SUMO inactive, IDE cell inh inactive, HDAC3 inh inactive and IDE cell activ inactive.
Screening CC1O[C@@H](O[C@H](C)CC[C@@H](C)O)C(O)C[C@H]1O (stereo not given in full) returned LANA-H2A inh inactive, Mot1-301 SUMO inactive, IDE cell inh inactive, HDAC3 inh inactive and IDE cell activ inactive.
`CC(Nc1ncnc2sccc12)c1ccccc1` (stereo not given) gave LANA-H2A inh inactive, Mot1-301 SUMO inactive, IDE cell inh inactive, HDAC3 inh inactive and IDE cell activ inactive.
Screening O=C(Nc1ccc(C(=O)O)cc1)Nc1ccc([N+](=O)[O-])cc1 returned LANA-H2A inh inactive, Mot1-301 SUMO inactive, IDE cell inh inactive, HDAC3 inh inactive and IDE cell activ inactive.
For COc1cccc(NC(=O)CN(C)C(=O)c2ccccc2OCc2c(C)noc2C)c1 the results were LANA-H2A inh inactive, Mot1-301 SUMO active, IDE cell inh inactive, HDAC3 inh inactive, IDE cell activ inactive and Mot1 SUMO dose inactive.
`COc1ccc(-c2nnc(Nc3nc4c(OC)cccc4s3)o2)c(OC)c1` gave LANA-H2A inh inactive, Mot1-301 SUMO inactive, IDE cell inh inactive, HDAC3 inh inactive and IDE cell activ inactive.
Screening O=C(NN=C1CCCC1)c1sc2ccccc2c1Cl returned LANA-H2A inh inactive, Mot1-301 SUMO inactive, IDE cell inh inactive, HDAC3 inh inactive and IDE cell activ inactive.
`O=C(C1=COCCO1)N1CCN(S(=O)(=O)c2cccc(F)c2)CC1` gave LANA-H2A inh inactive, Mot1-301 SUMO inactive, IDE cell inh inactive, HDAC3 inh inactive and IDE cell activ inactive.
Screening Cc1ccc(SC[C@H](C)CN2CC[C@H](C)CCC2=O)cc1 returned LANA-H2A inh inactive, Mot1-301 SUMO 460, IDE cell inh inactive, HDAC3 inh inactive, IDE cell activ inactive and Mot1 SUMO dose inactive.
COc1ccccc1NC(NC(=O)c1ccco1)C(=O)c1ccccc1 (stereo not given) was read as LANA-H2A inh inactive, Mot1-301 SUMO 839, IDE cell inh inactive, HDAC3 inh inactive, IDE cell activ inactive and Mot1 SUMO dose inactive.
`CCn1c(SCC(=O)Nc2nc(-c3ccc(C)cc3)cs2)nnc1-c1ccccc1O` gave LANA-H2A inh inactive, Mot1-301 SUMO inactive, IDE cell inh inactive, HDAC3 inh inactive and IDE cell activ inactive.
Oc1c(C=Nc2cccnc2)sc2ccccc12 was read as LANA-H2A inh inactive, Mot1-301 SUMO inactive, IDE cell inh inactive, HDAC3 inh inactive and IDE cell activ inactive.
CN(C)S(=O)(=O)N1CCN(CC(O)COc2ccc3cc(Br)ccc3c2)CC1 (stereo not given) was read as LANA-H2A inh inactive, Mot1-301 SUMO inactive, IDE cell inh inactive, HDAC3 inh inactive and IDE cell activ inactive.
CC(=O)c1ccc(NC(=O)CSc2nnc(-c3ccncc3)n2C2CC2)cc1 was read as LANA-H2A inh inactive, Mot1-301 SUMO inactive, IDE cell inh inactive, HDAC3 inh inactive and IDE cell activ inactive.
`COc1ccc(CN(CC(=O)NCC2CCCO2)C(=O)CCC(=O)Nc2cc(C)on2)cc1` (stereo not given) gave LANA-H2A inh inactive, Mot1-301 SUMO 392, IDE cell inh inactive, HDAC3 inh inconclusive, IDE cell activ inactive and Mot1 SUMO dose inactive.
Screening CCOc1ccc(CCN2CN(C3CCCCC3)CNC2=S)cc1OCC returned LANA-H2A inh inactive, Mot1-301 SUMO 431, IDE cell inh inactive, HDAC3 inh inactive, IDE cell activ inactive and Mot1 SUMO dose inactive.
Screening CCC1CCCCN1CCCNC(=O)Cn1nc(C)n2nc(-c3ccccc3)cc2c1=O (stereo not given) returned LANA-H2A inh inactive, Mot1-301 SUMO inactive, IDE cell inh inactive, HDAC3 inh inactive and IDE cell activ inactive.
For Cc1nn(C)c(C)c1/C=N/NC(=O)C(C)(C)Oc1ccc(Cl)cc1 the results were LANA-H2A inh inactive, Mot1-301 SUMO 591, IDE cell inh inactive, HDAC3 inh inactive, IDE cell activ inactive and Mot1 SUMO dose inactive.
COc1ccccc1NC(=O)C(C)OC(=O)C1CCN(S(=O)(=O)c2ccccc2C(F)(F)F)CC1 (stereo not given) was read as IDE cell activ inactive.
For COc1ccc(C(=O)O/N=C(\N)c2ccccc2)cc1OC the results were LANA-H2A inh inactive, Mot1-301 SUMO 380, IDE cell inh inactive, HDAC3 inh inactive, IDE cell activ inactive and Mot1 SUMO dose inactive.
`O=C(OCC(=O)N1CCN(c2ccccc2)CC1)c1nc(Cl)ccc1Cl` gave LANA-H2A inh inactive, Mot1-301 SUMO 641, IDE cell inh inactive, HDAC3 inh inactive, IDE cell activ inactive and Mot1 SUMO dose inactive.
C=C(C)Cn1c(SCC(=O)N/N=C/c2ccccc2OCC(=O)O)nnc1-c1ccc(Br)cc1 was read as LANA-H2A inh inactive, Mot1-301 SUMO 572, IDE cell inh inactive, IDE cell activ inactive and Mot1 SUMO dose inactive.
`Cc1ccc(-c2ccc(/C=N/n3cnnc3)o2)cc1` gave LANA-H2A inh inactive, Mot1-301 SUMO 505, IDE cell inh inactive, HDAC3 inh inactive, IDE cell activ inactive and Mot1 SUMO dose inactive.
CC1=C(C(N)=O)C(c2ccccc2F)n2nc(CCCO)nc2N1 (stereo not given) was read as LANA-H2A inh inactive, Mot1-301 SUMO inactive, IDE cell inh inactive, HDAC3 inh inactive and IDE cell activ inactive.
Screening COC(=O)C1=C(C)NC(C)=C(C(=O)OC)C1c1ccc2ccccc2n1 returned LANA-H2A inh inactive, Mot1-301 SUMO inactive, IDE cell inh inactive, HDAC3 inh inactive and IDE cell activ inactive.
`OCC[C@@H]1C[C@H](O)[C@@H](O)[C@@]2(CCCc3ccccc3O2)O1` gave LANA-H2A inh inactive, Mot1-301 SUMO inactive, IDE cell inh inactive, HDAC3 inh inactive and IDE cell activ inactive.
Screening CCCCn1c(N)c(N(C)C(=O)C2CCCC2)c(=O)[nH]c1=O returned LANA-H2A inh inactive, Mot1-301 SUMO inactive, IDE cell inh inactive, HDAC3 inh inactive and IDE cell activ inactive.
For C=CCNC(=O)NC(=O)COC(=O)/C(C#N)=C/c1cc(C)n(CC(C)C)c1C the results were LANA-H2A inh inactive, Mot1-301 SUMO active, IDE cell inh inactive, HDAC3 inh inactive, IDE cell activ inactive and Mot1 SUMO dose inactive.

Source: PubChem BioAssay (several laboratories)
